The source of these data is PubChem BioAssay (NCATS).

Inconclusive results are not listed. Values without a mark were called inactive. Calls of active or inactive are those of the source. The call rests on the fitted dose curve; in most records, active means well fitted inhibition curve with a large enough effect; inconclusive means small, poorly fitted or top-dose-only effect; inactive means flat fitted curve, though single readings scatter.

The subject of test [1] is Dd2. The experiment in a line: qHTS profiling for inhibitors of Plasmodium falciparum proliferation (AID 504749). To be noted: P. falciparum in erythrocytes, SYBR Green DNA, 72 h; series mostly up to 28.7 µM. The essentials: (§1)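 In a 72 h erythrocytic culture (37 C, humidified, 5% CO2) at 2.5% hematocrit and 0.3% starting parasitemia, compounds were tested; SYBR Green I in detergent lysis buffer stained parasite DNA overnight.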

The subject of test [2] is ECU. The description is as above. To be noted: P. falciparum in erythrocytes, SYBR Green DNA, 72 h; series mostly up to 28.7 µM. Summed up:
as §1

Test [3] concerns FAB9. The description is as above. To be noted: P. falciparum in erythrocytes, SYBR Green DNA, 72 h; series mostly up to 28.7 µM. The essentials:
as §1

Test [4] has as its system GB4. The test is described as above. To be noted: P. falciparum in erythrocytes, SYBR Green DNA, 72 h; series mostly up to 28.7 µM. The essentials:
as §1

Test [5] has as its system HB3. Described as above. To be noted: P. falciparum in erythrocytes, SYBR Green DNA, 72 h; series mostly up to 28.7 µM. The essentials: as §1
Test [6] concerns ICS. Described as above. To be noted: P. falciparum in erythrocytes, SYBR Green DNA, 72 h; series mostly up to 28.7 µM. The essentials:
as §1

Test [7] deals with JCK. The description is as above. To be noted: P. falciparum in erythrocytes, SYBR Green DNA, 72 h; series mostly up to 28.7 µM. The essentials: as §1
In test [8] the test system is N140. The description is as above. To be noted: P. falciparum in erythrocytes, SYBR Green DNA, 72 h; series mostly up to 28.7 µM. Summed up: as §1
Test [9] concerns P93_24. Described as above. To be noted: P. falciparum in erythrocytes, SYBR Green DNA, 72 h; series mostly up to 28.7 µM. Summed up: as §1
Test [10] relates to P94_40. Described as above. To be noted: P. falciparum in erythrocytes, SYBR Green DNA, 72 h; series mostly up to 28.7 µM. The essentials:
as §1

Test [11] deals with PAD. The test is described as above. To be noted: P. falciparum in erythrocytes, SYBR Green DNA, 72 h; series mostly up to 28.7 µM. The essentials:
as §1

In test [12] the test system is PC15. The test is described as above. To be noted: P. falciparum in erythrocytes, SYBR Green DNA, 72 h; series mostly up to 28.7 µM. Summed up: as §1
Test [13] deals with PC26. Described as above. To be noted: P. falciparum in erythrocytes, SYBR Green DNA, 72 h; series mostly up to 28.7 µM. Summed up: as §1
In test [14] the test system is PC49. Described as above. To be noted: P. falciparum in erythrocytes, SYBR Green DNA, 72 h; series mostly up to 28.7 µM. Summed up:
as §1

In test [15] the test system is SC27B. The test is described as above. To be noted: P. falciparum in erythrocytes, SYBR Green DNA, 72 h; series mostly up to 28.7 µM. The essentials:
as §1

The subject of test [16] is TAB109. The test is described as above. To be noted: P. falciparum in erythrocytes, SYBR Green DNA, 72 h; series mostly up to 28.7 µM. Summed up:
as §1

Test [17] concerns TAB113. The test is described as above. To be noted: P. falciparum in erythrocytes, SYBR Green DNA, 72 h; series mostly up to 28.7 µM. Summed up: as §1
Test [18] deals with TAB165. Described as above. To be noted: P. falciparum in erythrocytes, SYBR Green DNA, 72 h; series mostly up to 28.7 µM. The essentials: as §1
Test [19] deals with W2. The description is as above. To be noted: P. falciparum in erythrocytes, SYBR Green DNA, 72 h; series mostly up to 28.7 µM. The essentials:
as §1

Test [20] deals with CRL-7250. The test is described as follows: Cytotoxic Profiling of Annotated Libraries Using Quantitative High-Throughput Screening (AID 1296008). On max response: on the % scale 0 is the no-effect control and ±100 the full control effect. To be noted: Five cell lines viability, CellTiter-Glo ATP luminescence, 48-72 h; max response: hits give low values. Summed up: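 Cytotoxicity was measured as CellTiter-Glo ATP luminescence, read after 10 min at room temperature. Compound treatment of the cells lasted 48 or 72 hr at 37 degrees Celsius in a qHTS format.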
Further: nearly all actives have a fitted effect of over 60% in size.
Potency means the concentration at half of the fitted maximal effect.

As to `CCN(CC)CCNC(=O)c1ccc(NC(C)=O)cc1`, the Potency entry in [1], in test [2], in test [3], in [4], in test [5] and in test [6] was “inactive” each time. Further, the Potency result in [7], in [8], in test [9], in test [10], in test [11] and in test [12] was “inactive” in each case. Moreover, the Potency result in test [13], in test [14], in test [15], in test [16], in test [17] and in [18] was “inactive” each time. Further, the Potency result in test [19] is “inactive”. Besides, the molecule was classed as inactive in test [20].
Turning to `Cc1ccc(Cl)c(Nc2ccccc2C(=O)O)c1Cl`, the Potency result in test [1], in [2], in test [3], in test [4], in test [5] and in test [6] was “inactive” each time. Further, the Potency entry in [7], in [8], in test [9], in test [10], in test [11] and in test [12] was “inactive” in each case. In addition, the Potency entry in [13], in [14], in test [15], in test [16], in [17] and in [18] was “inactive” in each case. In test [19], the Potency result is “inactive”. The max response in test [20] is 2.33%.
`CC(=O)[C@]1(O)Cc2c(O)c3c(c(O)c2[C@@H](O[C@H]2C[C@H](N)[C@H](O)[C@H](C)O2)C1)C(=O)c1ccccc1C3=O`: the Potency in test [1] is 0.158 µM (active); in [2], 7.94 µM (active); in [3], 11.2 µM (active); in [4], 4.78 µM (active); in test [5], 4.47 µM (active); in test [6] it was 1.78 µM (active). Further, the Potency is 8.91 µM (active) in test [7]; 4.47 µM (active) in test [8]; 4.47 µM (active) in test [9]; 3.16 µM (active) in [10]; 5.01 µM (active) in [11]; 8.91 µM (active) in [12]. Besides, the Potency in [14] was 7.08 µM (active); in test [15], 5.01 µM (active); in [16], 3.98 µM (active); in test [17] it was 4.47 µM (active); in [18], 3.16 µM (active); in test [19], 1.69 µM (active). The Potency in test [20] is 0.237 µM (active).
For the molecule `NC(=O)c1ncn([C@@H]2O[C@H](CO)[C@@H](O)[C@H]2O)c1O`, the Potency result in [1], in test [2], in test [3], in test [4], in test [5] and in test [6] was “inactive” in each case. Further, the Potency entry in test [7], in test [8], in [9], in test [10], in [11] and in test [12] was “inactive” throughout. For the same molecule, the Potency entry in [13], in test [14], in test [15], in test [16], in test [17] and in test [18] was “inactive” throughout. The Potency result in test [19] was “inactive”. Moreover, in [20], the max response was -24.9%.
For the molecule `CCCOc1ccccc1-c1nc2n[nH]nc2c(=O)[nH]1`, the Potency entry in test [1], in test [2], in test [3], in test [4], in test [5] and in test [7] was “inactive” each time. The Potency result in test [8], in test [9], in [10], in [11], in test [12] and in [13] was “inactive” in each case. The Potency entry in test [14], in test [15], in test [16], in test [17] and in [18] was “inactive” each time. In addition, the max response in test [20] was -0.525%.
Take `NC(=O)c1cn(Cc2c(F)cccc2F)nn1`: the Potency result in test [1], in test [2], in [3], in test [4], in test [5] and in test [6] was “inactive” in each case. For the same molecule, the Potency result in [7], in test [8], in test [9], in [10], in test [11] and in [12] was “inactive” in each case. Besides, the Potency entry in test [13], in [14], in test [15], in [16], in test [17] and in [18] was “inactive” in each case. Moreover, the Potency entry in [19] was “inactive”. For the same molecule, the molecule was classed as inactive in [20].
`Nc1c2c(nc3ccccc13)CCCC2O` (stereo unspecified): the Potency result in [1], in test [2], in test [3], in [4], in [5] and in [6] was “inactive” in each case. The Potency entry in test [7], in test [8], in test [9], in test [10], in test [11] and in [12] was “inactive” in each case. Besides, the Potency entry in test [13], in test [14], in test [15], in [16], in test [17] and in [18] was “inactive” in each case. Besides, in [19], the Potency result was “inactive”. In addition, the max response in [20] was -0.206%.
With `CC(C(=O)O)c1ccc(CC2CCCC2=O)cc1` (stereo unspecified), the Potency entry in test [1], in test [2], in test [3], in [4], in test [5] and in [6] was “inactive” in each case. Also, the Potency result in test [7], in test [8], in test [9], in test [10], in [11] and in [12] was “inactive” each time. Also, the Potency result in test [13], in test [14], in [15], in test [16], in test [17] and in test [18] was “inactive” each time. Besides, the Potency entry in test [19] is “inactive”. The max response in test [20] is 2.29%.
Consider `NC/C=C/C(=O)O`, for which the Potency result in test [1], in test [2], in test [3], in test [4], in test [5] and in test [6] was “inactive” in each case. Moreover, the Potency result in [7], in test [8], in test [9], in test [10], in test [11] and in [12] was “inactive” each time. In addition, the Potency result in test [13], in [14], in test [15], in test [16], in [17] and in test [18] was “inactive” in each case. In addition, in test [19], the Potency result is “inactive”. The max response in [20] was -5.1%.
Consider `Cc1ccc(=O)n(-c2ccccc2)c1`, for which the Potency entry in [1], in test [2], in test [3], in [4], in test [5] and in [6] was “inactive” throughout. The Potency entry in [7], in test [8], in test [9], in test [10], in [12] and in [13] was “inactive” in each case. Besides, the Potency entry in test [14], in [15], in test [16], in [17], in test [18] and in test [19] was “inactive” each time. In test [20], the max response is -4.72%.
In the case of `NC(Cc1ccc(Cl)cc1)C(=O)O` (stereo unspecified), the Potency result in [1], in test [2], in test [3], in [4], in test [5] and in test [6] was “inactive” throughout. Also, the Potency entry in test [7], in test [8], in test [9], in test [10], in [11] and in test [12] was “inactive” each time. Moreover, the Potency result in test [13], in [14], in [15], in [16], in test [17] and in [18] was “inactive” in each case. Also, the Potency result in test [19] is “inactive”. Moreover, the max response in test [20] is -4.47%.
`CCn1cc(C(=O)O)c(=O)c2cc3c(cc21)OCO3`: the Potency result in [1], in [2], in test [3], in [4], in test [5] and in [6] was “inactive” in each case. Also, the Potency entry in test [7], in test [8], in test [9], in test [10], in [11] and in [12] was “inactive” in each case. The Potency entry in test [13], in test [14], in [15], in test [16], in test [17] and in test [18] was “inactive” throughout. For the same molecule, in test [19], the Potency entry is “inactive”. Moreover, the max response in test [20] is -16.9%.
